High-throughput results (PubChem)
Pf growth 48h – Primary qHTS for delayed death inhibitors of the malarial parasite plastid, 48 hour incubation. 310,000 tested, 5.9% active. AID 504832, 2011. Potency, µM (titrated, usually from 28.7 µM), for the others: at the highest dose activity change, negative = inhibition, usual class: inhibitors. P. falciparum luciferase growth in erythrocytes, 48 h; further: on the % scale 0 is the no-effect control and ±100 the full control effect
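Here the parasites carry a stable luciferase gene and grow inside erythrocytes in Albumax-based RPMI medium with compound for one erythrocytic cycle. Activity is scored as loss of luminescent signal.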
HCV inh – qHTS Assay for Inhibitors of Hepatitis C Virus (HCV); Huh7.5.1 HCVcc-Cre infection, luciferase reporter, 44 h; Potency, µM (highest dose often 41.8 µM), without a hit: at the top dose activity change, negative = inhibition, usual class: inhibitors; 340,000 tested, 3.4% active; AID 651820, 2012; further: on the % scale 0 is the no-effect control and ±100 the full control effect
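After 44 h co-culture of compound, cells and HCVcc-Cre (~0.5 moi), substrate is added for 15 min at room temperature and luciferase measured over 15 sec. Cells were seeded at 1,000/well and pre-cultured 4 h.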
Vaccinia Venus – qHTS for Stage-Specific Inhibitors of Vaccinia Orthopoxvirus: Venus Reporter Primary qHTS; Potency, µM (highest dose often 36.5 µM), for the others: top-dose activity change, negative = inhibition, usual class: inhibitors; 330,000 tested, 0.46% active; Vaccinia virus Venus reporter expression, fluorescence; calls by dose curve; tested in A549 cells; further: on the % scale 0 is the no-effect control and ±100 the full control effect; nearly all actives have a fitted effect of over 30% in size
Pf growth 96h – Primary qHTS for delayed death inhibitors of the malarial parasite plastid, 96 hour incubation; P. falciparum luciferase reporter growth, 96 h; Potency, µM (top dose mostly 28.7 µM), for inactives: at the highest dose activity change, negative = inhibition, actives largely listed as inhibitors; 320,000 tested, 6.9% active; further: on the % scale 0 is the no-effect control and ±100 the full control effect
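Two parasite generations (96 h, 37 C, 5% CO2) of compound exposure in infected erythrocytes (0.05% parasitemia, 2% hematocrit). Luciferase-reporter P. falciparum; decreased luminescence indicates inhibited growth, aimed at apicoplast-acting delayed death.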
NS1 inh – qHTS Assay for Inhibitors of Influenza NS1 Protein Function; 270,000 tested, 0.4% active; Potency, µM (titrated, usually from 46.1 µM), without a hit: at the highest dose activity, positive = more growth; calls by dose curve; further: actives are rising curves; nearly all actives have a fitted effect of over 50% in size
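Recovery from NS1-induced slow growth read by OD600 in budding yeast switched to galactose assay medium (pH 6.0, -URA) at 1:100 dilution. Compound 23 nl per well; the matching strain lacking NS1 serves as control.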
Vaccinia mCherry – qHTS for Stage-Specific Inhibitors of Vaccinia Orthopoxvirus: mCherry Reporter Primary qHTS | Potency, µM (highest dose often 36.5 µM), for inactives: top-dose activity change, negative = inhibition, usual class: inhibitors | Vaccinia virus mCherry reporter infection, fluorescence | 310,000 tested, 0.63% active | AID 720579, 2013; calls by dose curve; tested in A549 cells; further: on the % scale 0 is the no-effect control and ±100 the full control effect; nearly all actives have a fitted effect of over 35% in size
Active calls of the source: *; i = inactive; ? = inconclusive; / = not tested or not shown. This is a sample that favours compounds with a hit; in the whole collection about 11% have one here. Unless noted, the call rests on the fitted dose curve; in most records, active means well fitted inhibition curve with a large enough effect; inconclusive means small, poorly fitted or top-dose-only effect, or another doubt; inactive means no such curve, though single readings can be large or run the other way. Potency means the concentration at half of the fitted maximal effect.

SMILES	Pf growth 48h	HCV inh	Vaccinia Venus	Pf growth 96h	NS1 inh	Vaccinia mCherry
CCOC(=O)c1sc(NC(=O)CCN2CC(C)OC(C)C2)c(C(=O)OCC)c1C (stereo not drawn)	/	/	/	-18%	-5%	/
C=C(C)CNC(=S)NN=C1c2ccccc2-c2ccccc21	2%	11µM*	-7%	?	/	-11%
CCOC(=O)C1=C(CS(=O)(=O)c2ccccc2)NC(=O)NC1c1cc(OC)c(O)c(OC)c1 (stereo not drawn)	17%	12%	/	2.6µM*	-3%	/
O=S(=O)(c1ccc(Cl)c(C(F)(F)F)c1)N1CCN(CC(O)COc2ccccc2F)CC1 (stereo not drawn)	?	11%	-28%	?	-13%	?
O=C(Nc1ccccc1C(F)(F)F)N1CCCCCC1	34%	21%	/	?	16%	/
CCC(CC)NC(=O)Nc1ccc(F)cc1F	7%	16%	/	?	4%	/
COc1ccc(-c2csc(Nc3cccnc3)n2)cc1	0%	10µM*	-29%	-5%	-7%	?
CCOC(CNC(=O)c1ccc2nc(N3CCC(C)CC3)sc2c1)OCC	?	-10%	/	9.3µM*	-3%	/
CC1COC(C)(CC(=O)NN2C(=O)c3ccccc3C2=O)O1 (stereo not drawn)	28%	7%	-6%	2.6µM*	3%	i
CCOC(=O)N1CCC(n2c(SCC(=O)N3CCC(C)CC3)nc3ccccc3c2=O)CC1	10µM*	13µM*	/	4.7µM*	-1%	/
COc1ccc(NC(=S)N2CCC(C(=O)c3ccc(F)cc3)CC2)c(OC)c1	20%	-24%	/	-26%	/	/
Cc1oc2ncn(C)c(=O)c2c1C(=O)N1CCN(c2ccc(Cl)cc2)CC1	/	/	-5%	/	/	-9%
Cc1cccc2c1-c1sc(C(=O)Nc3nccs3)cc1CO2	/	?	-10%	8.3µM*	2%	1%
O=C(CCC1CCCN(C(=O)COc2ccccc2)C1)N1CCN(c2ccccn2)CC1 (stereo not drawn)	10µM*	-25%	-6%	0%	-1%	i
O=[N+]([O-])c1ccc(NCc2ccc(Cl)cc2)c2ccncc12	-45%	6.3µM*	1%	?	-3%	-22%
COCCCNC(=O)c1ccc(CS(=O)(=O)c2ccc(OC)cc2)o1	18%	9%	-2%	10µM*	-13%	-16%
O=C(NC1CCCCC1)C(c1ccc(O)cc1)N(CC1CCCO1)C(=O)C1COc2ccccc2O1 (stereo not drawn)	/	-2%	/	7.4µM*	3%	/
Cc1ccc(S(=O)(=O)C2(C(=O)NC3CCCCC3)CC2)cc1	39%	16%	/	?	-13%	/
COCCCNC(=O)CCC(=O)Nc1ccc2nc(N3CCOCC3)cc(C)c2c1	48%	-22%	/	/	-8%	/
O=C(c1ccc(NS(=O)(=O)c2cccc3cccnc23)cc1)N1CCOCC1	/	-3%	-20%	/	14%	-15%
COc1ccccc1C1CCN(C(=O)c2ccccc2)CC1	/	-8%	/	7%	-35%	/
Cc1ccc(OCC(=O)O/N=C(\N)c2cccnc2)cc1	75%	15%	-4%	129%	-5%	8%
COc1ccc(NC(=O)c2c(-c3c(Cl)cccc3Cl)noc2C)c(OC)c1	1.7µM*	?	-4%	29%	-4%	-7%
CCn1c(SCC(=O)Nc2ccc3c(c2)oc2ccccc23)nnc1-c1ccc(N)cc1	/	11µM*	/	?	21%	/
COc1ccc(NC(=O)Cc2c(C)n(C(=O)c3ccc(Cl)cc3)c3ccc(OC)cc23)cc1	?	-6%	0%	3.3µM*	11%	-14%
SMILES	Pf growth 48h	HCV inh	Vaccinia Venus	Pf growth 96h	NS1 inh	Vaccinia mCherry
O=C(NCc1nc2ccccc2[nH]1)C1=C[C@H](c2csc3ccccc23)C[C@H](OCc2ccc(CO)cc2)O1	12µM*	?	-26%	15µM*	?	-7%
CCOc1ccc2nc(N(Cc3cccnc3)C(=O)C3CCCCC3)sc2c1	/	/	-15%	/	/	-1%
CCOc1ccc(/C=C/c2[nH]c(=O)[nH]c(=O)c2[N+](=O)[O-])cc1	-3%	1%	-10%	166%	11%	i
COc1ccccc1-c1ocnc1C(=O)Nc1ccc(N2CCOCC2)cc1N1CCOCC1	?	0%	-14%	2%	-12%	-23%
CC(C)C(=O)c1cn(CC(=O)NCc2ccc3c(c2)OCO3)c2ccccc12	12µM*	-19%	-28%	-18%	3%	-10%
Cc1ccc(C(=O)NC2CC3CCCC(C2)N3C(=S)NCc2ccco2)cc1 (stereo not drawn)	10µM*	-8%	-12%	33%	-3%	-6%
O=C1Nc2ccccc2C12OC1CCCCC1O2 (stereo not drawn)	12µM*	7%	7%	3.7µM*	12%	8%
Cc1c(N(C)C(=O)C2CCCN2S(=O)(=O)c2ccccc2)c(=O)n(-c2ccccc2)n1C (stereo not drawn)	1%	14%	3%	2.3µM*	-2%	-10%
CCOC(=O)CC(NC(=O)c1cccs1)c1ccc(OCC)cc1 (stereo not drawn)	6%	-6%	-8%	10µM*	-19%	-6%
CC(=O)Nc1ccc(C(=O)N2CCCCC2c2cc(C(=O)NCc3ccccc3)no2)cc1 (stereo not drawn)	/	/	10%	/	/	7%
CN(CCCCOc1ccc(F)cc1)Cc1ccccc1	45%	-8%	/	?	17%	/
COn1c(=O)c(-c2cccs2)[n+]([O-])c2ccccc21	49%	?	-20%	57%	-91%	-24%
COc1cc(CCNC2=CC(=O)c3ncccc3C2=O)ccc1O	/	?	10µM*	/	/	10µM*
O=C(NCC(c1cccs1)N1CCOCC1)c1ccccc1NS(=O)(=O)c1ccc(Cl)c([N+](=O)[O-])c1 (stereo not drawn)	?	5%	-24%	8.3µM*	-13%	-16%
Cc1ncc(CO)c2cc(-c3nnc(Nc4ccc5c(c4)OCO5)s3)c(=O)oc12	13%	0%	-5%	16%	2%	-8%
C/C(=C\c1ccccc1)CN1CCC(C(=O)N2CCCCC2)CC1	1%	5%	-4%	3%	-5%	-20%
COc1ccc(CN(C)CC(=O)Nc2c(C)cccc2C)c(OC)c1	?	?	-11%	2%	/	-7%
CC1CCc2sc(NC(=O)c3ccc(N4C(=O)CCC4=O)cc3)c(C(N)=O)c2C1 (stereo not drawn)	8%	/	-8%	0%	16%	i
